# Calls of active or inactive are those of the source. Unless noted, how the calls were made is not given here.
# Tests used:
# [1] = A549 cell viability effects, profiling panel, calcein-AM fluorescence, 48 h, basal (AID 1162); conditions: higher = more signal; further: test concentration not given here
# [2] = adipocyte viability effects, profiling panel, cell-based, 3T3-L1 adipocytes, calcein-AM fluorescence, 48 h, basal (AID 1163); conditions: 3T3-L1 adipocytes viability, higher = more signal; further: test concentration not given here
# [3] = HepG2 cell viability effects, profiling panel, calcein-AM fluorescence, 48 h, basal (AID 1164); conditions: higher = more signal; further: test concentration not given here
# [4] = MM1S cell viability effects, profiling panel, calcein-AM fluorescence, 48 h, basal (AID 1165); conditions: higher = more signal;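 further: viability of MM1S multiple myeloma cells under basal unstimulated conditions; test concentration not given here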
# [5] = basal RPMI8226 viability, no added stimulus, profiling panel, cell-based, calcein-AM fluorescence, 48 h, PK04 Diversity Set (AID 1166); conditions: RPMI8226 myeloma viability, higher = more signal;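 further: cells grown under basal conditions without added stimulus; test concentration not given here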
# [6] = basal HepG2 mitochondrial membrane potential changes, profiling panel, cell-based, JC-1 fluorescence, 24 h, 100 nL compound (AID 1167); conditions: higher = more signal; further: test concentration not given here
# [7] = basal 3T3-L1 adipocyte mitochondrial potential changes, profiling panel, cell-based, JC-1 fluorescence, 3T3-L1 adipocytes, 24 h, 100 nL compound (AID 1168); conditions: JC-1 mitochondrial fluorescence, higher = more signal, called active from +8 up or from −8 down; further: test concentration not given here
# [8] = basal RPMI8226 mitochondrial membrane potential changes, profiling panel, cell-based, JC-1 fluorescence, 24 h, 100 nL compound (AID 1169); conditions: RPMI8226 myeloma, JC-1 mitochondrial potential fluorescence, higher = more signal; further: test concentration not given here
# [9] = basal MM1S mitochondrial membrane potential changes, profiling panel, cell-based, JC-1 fluorescence, 24 h, 100 nL compound (AID 1170); conditions: higher = more signal; further: test concentration not given here
# [10] = A549 lung cancer cell viability effects, profiling panel, resazurin fluorescence, 24 h, PK04 Diversity Set (AID 1171); conditions: higher = more signal, called active from +8 up or from −8 down; further: test concentration not given here
# [11] = HepG2 liver cancer cell viability effects, profiling panel, resazurin fluorescence, 24 h, PK04 Diversity Set (AID 1172); conditions: higher = more signal; further: test concentration not given here
# [12] = basal S. cerevisiae growth modulation, no modifier, primary screen, OD600, strain BY4716, 24 h, basal condition (AID 1173); conditions: OD600, 24 h, higher = more signal, called active from +8 up or from −8 down
# [13] = MM1S myeloma cell viability, profiling panel, resazurin fluorescence, basal, 24 h, PK04 Diversity Set (AID 1174); conditions: higher = more signal, called active from +8 up or from −8 down;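 further: MM1S multiple myeloma cell line; test concentration not given here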
# [14] = molecular target: Dihydroorotate dehydrogenase (quinone), mitochondrial (Plasmodium falciparum (isolate 3D7)) (UniProt Q08210); assay: PfDHODH enzyme inhibitors, primary screen, biochemical, C-terminal His tag, absorbance 600 nm (AID 1175); conditions: DCIP absorbance 600 nm, higher = more signal, called active from +8 up or from −8 down;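 further: recombinant parasite enzyme with a five histidine tag at its C terminus; test concentration not given here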
# Chain of Dihydroorotate dehydrogenase (quinone), mitochondrial (Plasmodium falciparum (isolate 3D7)) (Q08210 whole entry, looked up): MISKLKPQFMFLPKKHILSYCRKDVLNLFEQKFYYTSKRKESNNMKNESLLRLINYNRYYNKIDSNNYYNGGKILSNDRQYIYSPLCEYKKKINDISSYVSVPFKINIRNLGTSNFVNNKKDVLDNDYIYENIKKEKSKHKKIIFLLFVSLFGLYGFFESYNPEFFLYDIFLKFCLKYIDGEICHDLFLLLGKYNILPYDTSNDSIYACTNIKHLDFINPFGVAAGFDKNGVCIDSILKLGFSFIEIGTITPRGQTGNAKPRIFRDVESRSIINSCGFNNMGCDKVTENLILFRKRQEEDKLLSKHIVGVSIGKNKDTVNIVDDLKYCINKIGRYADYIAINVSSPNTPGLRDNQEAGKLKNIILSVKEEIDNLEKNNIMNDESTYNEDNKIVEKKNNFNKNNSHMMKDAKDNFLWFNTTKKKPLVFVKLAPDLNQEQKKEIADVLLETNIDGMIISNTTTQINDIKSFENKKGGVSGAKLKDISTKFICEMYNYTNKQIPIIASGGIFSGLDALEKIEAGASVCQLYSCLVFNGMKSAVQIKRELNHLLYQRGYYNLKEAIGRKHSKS
# [15] = P. aeruginosa biofilm formation inhibitors, primary screen, strain PAO1, LB-PBS medium, absorbance 600 nm (AID 1176); further: test concentration not given here; conditions: P. aeruginosa PAO1 growth/biofilm, A600, 12 h; higher = more signal
# [16] = S. cerevisiae RM11-1a growth modifiers, primary screen, strain RM11-1a, OD600, basal, 24 h (AID 1177); conditions: OD600, 24 h, higher = more signal, called active from +8 up or from −8 down;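 further: cultures grown under basal conditions with no added stressor; test concentration not given here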
# [17] = E. coli acrAB mutant growth effects, primary screen, E. coli filamentation inducers, strain DRC39, OD650, 24 h (AID 1178); conditions: higher = more signal, called active from +8 up or from −8 down;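 further: growth measured as culture turbidity by optical density at 650 nm; test concentration not given here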
# [18] = E. coli acrAB mutant growth effects, primary screen, E. coli filamentation inducers, strain DRC39, OD650, 48 h (AID 1179);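 further: screen aims at cell division blockers that make cells filament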; conditions: E. coli DRC39 delta-acrAB growth, higher = more signal, called active from +8 up or from −8 down
# [19] = RPMI8226 myeloma cell viability, profiling panel, resazurin fluorescence, basal, 24 h, PK04 Diversity Set (AID 1180); conditions: higher = more signal;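 further: RPMI8826 multiple myeloma cell line at 5000 cells per well; test concentration not given here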
# [20] = molecular target: E3 ubiquitin-protein ligase XIAP (Homo sapiens) (UniProt P98170); assay: XIAP binders, primary screen, biophysical, small-molecule microarray, fluorescence 635 nm (AID 1181); conditions: small-molecule microarray binding, higher = more signal;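 further: score merges 667 nm emission and signal to noise over triplicate slides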
# Chain of E3 ubiquitin-protein ligase XIAP (Homo sapiens) (P98170 whole entry, looked up): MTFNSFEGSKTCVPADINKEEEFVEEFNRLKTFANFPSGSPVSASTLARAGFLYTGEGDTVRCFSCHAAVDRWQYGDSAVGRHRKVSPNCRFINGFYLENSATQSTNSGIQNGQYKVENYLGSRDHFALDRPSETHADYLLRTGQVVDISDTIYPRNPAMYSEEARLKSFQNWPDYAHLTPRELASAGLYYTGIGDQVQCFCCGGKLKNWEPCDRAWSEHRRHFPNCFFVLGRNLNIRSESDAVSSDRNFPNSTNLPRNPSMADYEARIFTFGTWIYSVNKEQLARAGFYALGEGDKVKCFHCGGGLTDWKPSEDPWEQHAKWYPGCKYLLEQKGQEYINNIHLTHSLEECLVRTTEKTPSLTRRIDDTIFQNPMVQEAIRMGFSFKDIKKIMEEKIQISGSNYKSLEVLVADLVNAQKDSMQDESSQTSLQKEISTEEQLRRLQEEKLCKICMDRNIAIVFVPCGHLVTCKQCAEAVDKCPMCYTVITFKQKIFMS
Structure (SMILES),z-score [1],z-score [2],z-score [3],z-score [4],z-score [5],z-score [6],z-score [7],z-score [8],z-score [9],z-score [10],z-score [11],z-score [12],z-score [13],composite z-score [14],z-score [15],z-score [16],z-score [17],z-score [18],z-score [19],composite z-score [20]
CCCCN1CC=CC23O[C@@H]4/C=C\CCCOC(=O)C4[C@H]2C(=O)N(C(C)CO)[C@@H]3C1=O (stereo not given in full),-0.455,-0.455,-0.564,0.35,1.4,0.698,0.0147 (inactive),-0.546,-1.11,-0.249 (inactive),-0.901,-0.138 (inactive),0.196 (inactive),-0.415 (inactive),-0.857 (inactive),0.429 (inactive),0.742 (inactive),0.738 (inactive),0.442,-0.157
C=CCC(OC(C)=O)[C@@H]1[C@@H](N(Cc2ccc(-c3cccc(C(F)(F)F)c3)o2)C(=O)c2ccc(C)cc2)c2cc(OCCCO)ccc2N1C(=O)c1ccc2ccccc2n1 (stereo not given in full),1.03,0.27,1.91,-0.0472,-0.526,2.67,-0.351 (inactive),0.962,-0.165,0.16 (inactive),0.347,-0.304 (inactive),0.0003 (inactive),-1.35 (inactive),-0.325 (inactive),-0.0057 (inactive),-0.379 (inactive),0.317 (inactive),-0.37,0.265
C=CCN1Cc2ccccc2C[C@]2(N=C(c3ccc(OCCCO)cc3)O[C@@H]2c2ccccc2)C1=O,-0.584,0.975,-0.676,-3.58,-3.71,0.96,0.101 (inactive),-1.16,-0.762,-2.13 (inactive),-0.677,-1.35 (inactive),-2.24 (inactive),-1.1 (inactive),1.32 (inactive),-0.211 (inactive),1.13 (inactive),1.09 (inactive),-2.07,-0.186
CCCC[C@@H]1C[C@H]1[C@@H](NC(=O)c1ccccc1)c1ccc(-c2ccccc2)cc1,-1.54,-1.15,-3.24,-2.55,-4.26,-3.59,-0.49 (inactive),-0.568,-2.19,-1.31 (inactive),-2.26,-0.552 (inactive),-2.24 (inactive),-0.297 (inactive),0.122 (inactive),0.219 (inactive),-0.499 (inactive),-0.293 (inactive),-3.64,1.14
Cc1c(NC(=O)/C(C#N)=C/C=C/c2ccccc2)c(=O)n(-c2ccccc2)n1C,-0.864,0.287,0.458,0.142,0.24,-1.05,-0.113 (inactive),0.305,0.56,-0.2 (inactive),-0.0273,-0.0874 (inactive),-0.335 (inactive),0.316 (inactive),0.242 (inactive),-0.74 (inactive),1.39 (inactive),0.0139 (inactive),0.161,0.313
CCCNC(=O)[C@@]1(C)c2ccccc2C(=O)N(C(C)C)[C@H]1c1ccc(CO)cc1,-0.23,0.793,-0.13,-0.634,-0.025,0.977,-0.0917 (inactive),0.0976,-0.426,0.788 (inactive),0.241,-0.619 (inactive),0.148 (inactive),-0.44 (inactive),0.332 (inactive),-0.531 (inactive),-0.252 (inactive),-0.516 (inactive),0.0567,-0.0553
[N-]=[N+]=NCc1ccccc1C[C@]1(C(N)=O)N=C(c2ccc(OCCCO)cc2)O[C@H]1c1ccccc1N=[N+]=[N-],-0.169,0.0873,-0.153,-2.05,-1.55,-0.727,-1.38 (inactive),-1.04,-0.649,-0.38 (inactive),0.776,0.603 (inactive),-1.2 (inactive),1.56 (inactive),1.54 (inactive),2.09 (inactive),0.616 (inactive),0.116 (inactive),-1.24,-0.0444
C=CCCN(CC#C[C@H]1Oc2ccccc2S(=O)(=O)N2CCC[C@@H]12)S(=O)(=O)c1ccc(C)cc1,0.436,-0.257,-0.383,-3.21,-1.77,0.825,-0.184 (inactive),-0.972,-1.5,0.967 (inactive),-0.28,-0.0024 (inactive),-1.33 (inactive),0.711 (inactive),0.425 (inactive),1.62 (inactive),0.0069 (inactive),-0.285 (inactive),-1.55,0.0027
Cn1c2c(c3ccccc31)C(=O)C1NC2C=CC1(C)C(=O)OCc1ccccc1 (stereo not given),-0.618,-0.0704,0.583,-0.175,0.0208,0.603,-1.65 (inactive),-0.0327,0.426,-0.078 (inactive),0.0885,0.272 (inactive),-1.35 (inactive),-0.296 (inactive),-0.253 (inactive),-0.128 (inactive),-1.33 (inactive),-1.06 (inactive),-1.2,0.0546

# Reference: PubChem BioAssay
